TRPM1 prom inh: inhibitors of MITF-dependent TRPM1 promoter reporter, primary screen, cell-based, SK-MEL-5, single point, luciferase | SK-MEL-5 TRPM1 promoter luciferase, 24 h | inhibition, % at 12.5 µM | 330,000 tested, 0.83% active | AID 488899, 2010;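 active = mean inhibition across replicates of 60% or more, whatever share of single replicates reaches that level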
CF NFkB block: inhibitors of PAF-induced NF-kB signaling, primary screen, cell-based, GFP fluorescence, uHTS; KKLEB NF-kB-GFP reporter, GFP fluorescence overnight; inhibition, % at 5 µM; 360,000 tested, 0.86% active; AID 588850, 2011;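 active = at least 50% inhibition at 5 µM, scaled per plate between neutral and stimulator controls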;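 also: PAF is a Pseudomonas aeruginosa culture filtrate used as stimulus; plate controls were PAF-stimulated DMSO wells for no effect and unstimulated DMSO wells for full effect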
EBV LMP1 NFkB: EBV LMP1-driven NF-kappaB luciferase reporter inhibitors, primary screen, cell-based, luminescence, single point. 350,000 tested, 0.69% active. LMP1-induced NF-kappaB luciferase reporter cells. AID 504558, 2011. inhibition, % at 12.5 µM; in the data active = inhibition above about 41%;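 also: 0% = neutral control wells and 100% = reference inhibitor control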
KKLEB cytotox: cytotoxicity in KKLEB CF airway cells, primary screen, cytotoxicity control for CF NF-kB inhibitor project, cell-based, uHTS, fluorescence assay plates; activity change (cytotoxicity), % at 5 µM; 360,000 tested, 0.36% active; AID 602141, 2011; KKLEB CF airway cells viability, ATPlite luminescence, overnight; active compounds read low; cells stimulated with P. aeruginosa culture filtrate;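 active = corrected activity change at or below -50% at 5 µM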
HIF-2a block: HIF-2a reporter inhibitors, primary screen, luminescence, 786-0 RCC cells; 786-0 RCC cells HIF-2a reporter, luciferase luminescence, overnight; inhibition, % at 18.8 µM; 360,000 tested, 0.72% active; AID 624352, 2012;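 active = inhibition of the luminescence signal of 40% or more relative to plate controls, in a single-dose primary screen at 18.75 µM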
Peg3 promoter: Peg3 promoter-driven luciferase inhibitors, primary screen, cell-based, HeLa, luciferase luminescence. HeLa PEG-Prom luciferase reporter, overnight. inhibition, % at 20 µM. 360,000 tested, 1.7% active;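 active = inhibition of at least 50% at 20 µM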
CF NFkB inh conf: inhibitors of PAF-induced NF-kB signaling, retest, confirmation, cell-based, GFP fluorescence, single concentration. 1,300 tested, 64% active. KKLEB CF airway cells, overnight. AID 602472, 2012. inhibition, % at 5 µM. shares compounds with CF NFkB block; in the data active = inhibition above about 40%;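 also: stimulus PAF is a Pseudomonas aeruginosa filtrate and not platelet activating factor; plate controls were DMSO wells with stimulus for no effect and unstimulated DMSO wells for full effect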
* marks the source's active call; other numbers are inactive results. A selection: hits, their analogues and other compounds. The true share with any hit is near 3%.

`Cc1cccc(CN2CCN(C3CN(CCc4ccccc4)S(=O)(=O)C3)CC2)c1` (configuration not stated) gave CF NFkB block 3, KKLEB cytotox -10, HIF-2a block 22 and Peg3 promoter -2.
For O=c1[nH]c(C2CCN(S(=O)(=O)c3ccc4c(c3)OCCO4)CC2)nc2c1nnn2Cc1c(F)cccc1Cl the results were TRPM1 prom inh 5, CF NFkB block 68*, EBV LMP1 NFkB 0, KKLEB cytotox 0, HIF-2a block 22, Peg3 promoter 56* and CF NFkB inh conf 82*.
Cc1ccc(N(C)C(=O)c2cc(S(=O)(=O)N3CCCCC3)c[nH]2)cc1 was read as TRPM1 prom inh -16, CF NFkB block 50*, EBV LMP1 NFkB 0, KKLEB cytotox 1, HIF-2a block 10, Peg3 promoter 14 and CF NFkB inh conf 56*.
CC(C)(C)c1ccc(C(=O)NCCOc2ccccc2)cc1 was read as TRPM1 prom inh 9, CF NFkB block 7, EBV LMP1 NFkB 17, KKLEB cytotox -1, HIF-2a block 6 and Peg3 promoter -35.
For Cc1sc2ncnc(Nc3ccccc3)c2c1C the results were TRPM1 prom inh -23, CF NFkB block 2, EBV LMP1 NFkB 4, KKLEB cytotox 2, HIF-2a block -55 and Peg3 promoter -25.
Screening Fc1cccc(Cc2c(-c3ccco3)nc3ccc(Br)cn23)c1 returned CF NFkB block 52*, KKLEB cytotox -11, HIF-2a block 14, Peg3 promoter -2 and CF NFkB inh conf 11.
CC(C)n1c(=O)c2ccccc2n1Cc1cn(-c2ccc(Cl)cc2)nn1 was read as CF NFkB block 5, KKLEB cytotox -5, HIF-2a block 30 and Peg3 promoter 15.
For CCOc1ccccc1N1CC(C(=O)Nc2cc(S(=O)(=O)N3CCOCC3)ccc2OC(C)C)CC1=O (configuration not stated) the results were TRPM1 prom inh -4, CF NFkB block -2, EBV LMP1 NFkB 3, KKLEB cytotox 8, HIF-2a block 5 and Peg3 promoter 9.
COc1cccc(-c2ccc3ncnc(NCc4cccnc4)c3c2)c1 was read as TRPM1 prom inh -5, CF NFkB block 71*, EBV LMP1 NFkB 19, KKLEB cytotox -16, HIF-2a block 26, Peg3 promoter 29 and CF NFkB inh conf 83*.
For Cc1ccc(S(=O)(=O)N(C)C[C@@H]2Oc3ccc(NC(=O)CCC(F)(F)F)cc3CC(=O)N([C@@H](C)CO)C[C@@H]2C)cc1 the results were TRPM1 prom inh 43, CF NFkB block 53*, EBV LMP1 NFkB -2, KKLEB cytotox -18, HIF-2a block 9, Peg3 promoter 9 and CF NFkB inh conf 43*.
`CCOC(=O)C[C@@H](C#N)NC(=O)[C@@H]1CCCN1C(=O)[C@@H](NC(=O)c1ccc(N)c(Cl)c1)C(C)(C)C` gave CF NFkB block -1, KKLEB cytotox 6, HIF-2a block 7 and Peg3 promoter 14.
`CCCOc1cccc(C2C(C(=O)c3cc4ccccc4o3)=C(O)C(=O)N2c2cc(C)on2)c1` (configuration not stated) gave TRPM1 prom inh -7, CF NFkB block 66*, EBV LMP1 NFkB 2, KKLEB cytotox -2, HIF-2a block -2, Peg3 promoter 4 and CF NFkB inh conf 24.
O=C(NCc1cccnc1)c1cc(C2CCCCN2C(=O)c2ccc3ccccc3c2)on1 (configuration not stated) was read as CF NFkB block 8, KKLEB cytotox 12, HIF-2a block 4 and Peg3 promoter 2.
For COc1ccccc1NC(=O)c1cc2c(CO)cnc(C)c2oc1=Nc1ccc(OC)c(OC)c1 the results were TRPM1 prom inh 14, CF NFkB block 86*, EBV LMP1 NFkB 9, KKLEB cytotox -49, HIF-2a block 1, Peg3 promoter 56* and CF NFkB inh conf 85*.

Source: PubChem (several laboratories)
